Test results taken from ChEMBL document CHEMBL3433997, “St. Jude Leishmania screening dataset” (2016).

Legend:
Type in all cases: functional
[1] = molecular target: Solute carrier family 2, facilitated glucose transporter member 1 (Homo sapiens) (UniProt P11166); assay: ST_JUDE_LEISH: Cytotoxicity at 2uM final concentration against transgenic Leishmania Mexicana promastigotes LmGLUT1 that are glucose transport deficient and complemented with the human glucose transporter GLUT1. Activity is measured by DNA content using SYBR green in vitro
[2] = molecular target: Hexose transporter 1 (Plasmodium falciparum) (UniProt O97467); assay: ST_JUDE_LEISH: Cytotoxicity at 2uM final concentration against transgenic Leishmania Mexicana promastigotes LmPfHT that are glucose transport deficient and complemented with the Plasmodium falciparum hexose transporter. Activity is measured by DNA content using SYBR green in vitro
[3] = molecular target: Glucose transporter (Leishmania mexicana) (UniProt O61059); assay: ST_JUDE_LEISH: Cytotoxicity at 2uM final concentration against transgenic Leishmania Mexicana promastigotes LmGT2 that are glucose transport deficient and complemented with the L. Mexicana glucose transporter 2. Activity is measured by DNA content using SYBR green in vitro

Solute carrier family 2, facilitated glucose transporter member 1 (Homo sapiens), sequence (P11166 whole entry): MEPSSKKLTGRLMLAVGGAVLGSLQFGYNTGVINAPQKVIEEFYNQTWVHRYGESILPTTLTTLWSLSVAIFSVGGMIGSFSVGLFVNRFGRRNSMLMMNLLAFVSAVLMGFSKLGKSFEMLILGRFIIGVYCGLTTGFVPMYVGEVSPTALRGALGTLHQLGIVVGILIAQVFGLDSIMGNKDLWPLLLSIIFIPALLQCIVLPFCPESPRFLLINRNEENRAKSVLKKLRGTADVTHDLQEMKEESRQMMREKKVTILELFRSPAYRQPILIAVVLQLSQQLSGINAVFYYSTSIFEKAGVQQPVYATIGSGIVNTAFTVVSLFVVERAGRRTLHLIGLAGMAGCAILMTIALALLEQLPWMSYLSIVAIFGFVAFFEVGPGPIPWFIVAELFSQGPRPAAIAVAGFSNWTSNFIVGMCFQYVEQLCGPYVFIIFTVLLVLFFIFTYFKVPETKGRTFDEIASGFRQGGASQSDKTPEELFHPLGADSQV

Row | SMILES | inhibition [1] | inhibition [2] | inhibition [3]
1 | CCCCCCC1(C)N=C(N)N=C(N)C1c1ccc(Cl)c(Cl)c1 (centres undefined) | 1.71% | 1.39% | 0.06%
2 | O=C(Nc1ccc(OC2CCN(Cc3ccccc3)CC2)c(Cl)c1)c1ccc(F)cc1 | 2.05% | 2% | 1.68%
3 | COc1cc2ccccc2cc1CCNCCCCNCCc1cc2ccccc2cc1OC | 101% | 82.7% | 104%
4 | Cc1noc(C)c1-c1ccc2c(Nc3ccccc3C(C)(C)C)c(C(=O)NCc3ccc(C(F)(F)F)cc3)cnc2c1 | 3.44% | 5.41% | 3.69%
5 | Cn1cncc1C(=O)Nc1cccc(-c2ccc(-c3nc4ccccc4[nH]3)cc2)c1 | -2.56% | -2.33% | -0.9%
6 | Cc1ccc(C)c(NC(=O)CC2C(=O)N(c3ccccc3)C(=S)N2Cc2ccco2)c1 (centres undefined) | 4.9% | 5.73% | 5.93%
7 | COc1ccc(CN2CCCC(Nc3ccc(F)c(F)c3)C2)c(O)c1 (centres undefined) | 2.58% | 1.39% | 3.1%
8 | CN(C)CCOc1ccc2c(=O)cc(CCc3cccc(F)c3F)n(CC(=O)N(C)Cc3ccc(-c4ccc(C(F)(F)F)cc4)cc3)c2c1 | -1.05% | -0.55% | 0.06%
9 | CCOc1ccc(C(=O)Nc2cc(Br)c3c(c2)CNCC3)cc1Br | 11.7% | 12.7% | 6.15%
10 | FC(F)(F)Oc1ccc(Nc2cc(-c3ccncc3)nc(-c3cccnc3)n2)cc1 | 2.18% | 3.54% | 0.59%
11 | COc1ccc2nccc(N(C)CC3(O)CCC(NCc4ccc5c(n4)NC(=O)CS5)CC3)c2n1 (centres undefined) | 3.69% | 3.78% | 1.23%
12 | Cc1cc(F)ccc1[C@H]1CNCCN1C(=O)N(C)C(C)(C)c1cc(C(F)(F)F)cc(C(F)(F)F)c1 | -0.57% | -1.23% | -1.4%
13 | Cc1nccn1CCNC(=O)CN1CCC2(CCC1=O)CC(=O)c1ccccc1O2 (centres undefined) | 8.32% | 7.32% | 7.28%
14 | CC(=O)NC(c1cccs1)c1cc(Cl)c2cccnc2c1O (centres undefined) | 7.76% | 6.65% | 7.85%
15 | CCCCCOc1ccc(C(O)C(CCC(CN2CCCCCC2)C(O)c2ccc(OCCCCC)cc2)CN2CCCCCC2)cc1 (centres undefined) | 3.22% | 2.73% | 1.43%
16 | CCCc1cc(Cc2cnc(N)nc2N)cc(OC)c1OC | 0.14% | 2.78% | 0.24%
17 | O=C(Nc1ccc(CN2CCN(S(=O)(=O)c3cccc(Cl)c3)CC2)cc1)c1cccs1 | 3.93% | 2.08% | 1.17%
18 | CC(C)C1C(=O)N(S(C)(=O)=O)C2CCN(C(=O)c3ccc(CN4CCCCC4)c([N+](=O)[O-])c3)C12 (centres undefined) | 3.87% | 4.49% | -1.4%
19 | Oc1ccc2ncnc(Nc3ccc(OCc4cccc(F)c4)c(Cl)c3)c2c1 | -2.81% | -0.64% | -1.78%
20 | O=C(NCCN1CCC(c2ccncc2)CC1)c1cccc(Nc2nccc(Nc3ccc(Oc4ccccc4)cc3)n2)c1 | -0.12% | -0.29% | -0.06%
21 | CCCCNC(=N)c1ccc(OCCCCCOc2ccc(C(=N)NCCCC)cc2)cc1 | 5.34% | 2.05% | -0.11%
22 | COc1cc2nc(N3CCC(CNC(=O)c4cc5ccccc5s4)CC3)nc(N)c2cc1OC | 11.8% | 11% | 10.4%
23 | O=C(NC1CCCCCC1)C1CCCN(C(=O)c2ccc(O)c(-c3ccc(Cl)c(Cl)c3)c2)C1 (centres undefined) | 3.16% | 2.31% | 2.57%
24 | CN1CCCC1CCNc1ncc2c(-c3ccc(NC(=O)Nc4cc(C(F)(F)F)ccc4F)c(F)c3)nn(C)c2n1 (centres undefined) | -1.71% | 0.21% | -0.39%
25 | Nc1nc(O)c2cc(CN(C=O)c3ccc(C(=O)N[C@@H](CCC(=O)O)C(=O)O)cc3)ccc2n1 | 6.36% | 4.17% | 2.98%
26 | CN1CCN(c2cc(NC(=O)c3ccc(-c4ccc(C#N)cc4)cc3)ccc2Cl)CC1 | 0.4% | -0.14% | 0.17%
27 | CC1(C)[C@H]2CC[C@@H](CNc3nc(NCCc4c[nH]cn4)nc(NCc4cc(F)ccc4F)n3)[C@@H]1C2 | 4.07% | 0.62% | 1.36%

Row | SMILES | inhibition [1] | inhibition [2] | inhibition [3]
28 | O=C(NC1CC1)c1ccc(Nc2nccc(-c3c(-c4cccc(NC(=O)c5c(F)cccc5F)c4)nn4ccccc34)n2)cc1 | 7.45% | 8.87% | 3.41%
29 | COc1cc(-c2nc(-c3ccc([N+](=O)[O-])cc3)c(-c3ccccc3)[nH]2)cc(OC)c1O | 3.48% | 5.84% | 5.26%
30 | COc1ccc(-c2ccc(NC(=O)c3ccccc3)cc2)cc1CN1CCCN(C)CC1 | 1.09% | -0.14% | -1.41%
31 | O=C(/C=C/c1ccc(Cl)c(Cl)c1)NCCCCCN1CCC(NC(=O)c2ccc([N+](=O)[O-])cc2)CC1 | 12.2% | 9.99% | 9.31%
32 | N#Cc1ccc(N2CCN(Cc3ccc(-c4cccc(-c5nc6ccccc6[nH]5)c4)cc3)CC2)nc1 | 2.3% | 1.43% | 0%
33 | COc1ccc2ncc(C#N)c(CCN3CCC(NCc4ccc5c(c4)OCCO5)CC3)c2c1 | 48.5% | 64.6% | 83.2%
34 | Nc1nc2ccc(S(=O)(=O)Nc3ccc(C(=O)N[C@@H](CCC(=O)O)C(=O)O)c(F)c3)cc2c(=O)[nH]1 | 0.57% | 1.22% | 1.53%
35 | Cc1cccc2nc(-c3cccc(-c4cccc(NC(=O)CC5NC(=O)c6ccccc65)c4)c3)[nH]c12 (centres undefined) | 0.82% | 1.34% | 3.21%
36 | Nc1ccc(Oc2ccc(Cc3cnc(N)nc3N)cc2)cc1 | 3.93% | 4.16% | 3.87%
37 | CC(Cc1ccc(OCCCCOc2ccccc2)cc1)NCCc1ccc(Oc2ccccc2)cc1 (centres undefined) | 87.5% | 84.7% | 78.2%
38 | CC1CCCCN1CCCNc1nc(NCc2ccccc2)c2ccccc2n1 (centres undefined) | 23.1% | 31.8% | 10.2%
39 | Cc1nnnn1-c1ccc(C(=O)N2CCC3(CC2)CN(Cc2ccc(Cl)c(Cl)c2)C(=O)O3)cc1 | 8.95% | 8.51% | 6.87%
40 | CCc1cccc(OCCCON2C(=N)N=C(N)NC2(C)C)c1 | 7.55% | 9.83% | 8.16%
41 | CN(C)CCCOc1ccccc1CN1CC[C@H](NC(=O)c2ccc(Cl)c(Cl)c2)C1 | -0.17% | -0.54% | -2.05%
42 | Cc1ccc(NC(=O)c2cnc(N3CCN(c4ccncc4)CC3)c(Cl)c2)cc1 | 42.8% | 16.1% | 17.1%
43 | Cc1cc2nc(-c3ccc(C(=O)NC4CCN(Cc5ccccc5)CC4)cc3)[nH]c2cc1C | 14.1% | 12.9% | 10.7%
44 | CN(C)c1ccc(-c2csc(C(=O)NCC3CCN(CC4CCCCC4)C3)c2)cc1 (centres undefined) | 2.79% | 0.77% | 1.05%
45 | Nc1ncc(-c2cn[nH]c2)cc1-c1nc2ccc(F)cc2[nH]1 | 2.58% | 3.29% | 1.99%
46 | CC1CNC(c2ccc(NC(=O)Nc3ccc(C4=NC(C)CN4)cc3)cc2)=N1 (centres undefined) | 4.6% | 5.64% | 3.84%
47 | CC(C)(C)c1cc(C(=O)N2CCC(c3ccccn3)CC2)n(Cc2ccccc2)n1 | 0.22% | 1.08% | -0.6%
48 | O=C(N[C@@H](CC1CCCCC1)C(=O)NC1CCCCC1)c1ccc(O)c(-c2cccc(C(F)(F)F)c2)c1 | -2.73% | -1.15% | -3.33%
49 | CN1CCN(c2ccnc3ccc(NC(=O)c4ccc(Cl)c(Cl)c4)cc23)CC1 | -1.88% | 0.68% | 0.97%
50 | Cc1cc(C)n2nc(C(=O)Nc3cc(C(F)(F)F)ccc3N3CCOCC3)nc2n1 | 3% | 2.82% | 3.81%
51 | CC(=O)Nc1ccc(S(=O)(=O)N(Cc2cccc(Oc3ccccc3)c2)C2CCN(C/C=C(\C)CCC=C(C)C)CC2)cc1 | -0.15% | 0.21% | -0.73%
52 | CC(C)(C)c1ccc(C(=O)NC2CCC(CCN3CCc4ccc(S(C)(=O)=O)cc4CC3)CC2)cc1C(F)(F)F (centres undefined) | 1.87% | 2.06% | 6.75%
53 | COc1ccccc1CCNc1nc(C)cc(N[C@@H](CC(C)C)C(=O)NCc2cccc(F)c2)n1 | 9.56% | 8.52% | 8.86%
